Experimental data taken from PubChem BioAssay (NCATS).
Where “and” joins values, the source holds several entries; their conditions need not be identical. Equal entries are not always repeated. Results filed as inconclusive are left out. Calls of active or inactive are those of the source. Unless noted, calls come from the whole dose curve; as a rule, active = well fitted curve in the direction sought with a large enough effect; inconclusive = small, poorly fitted or top-dose-only effect, or another doubt; inactive = no such curve, though single readings can be large; an effect the other way counts as inactive or inconclusive.

Assays:
Hek293T = assay: Primary qHTS to identify gynecologic anti-cancer compounds using libraries of approved drugs and bioactive compounds (AID 1345084); conditions: Gynecologic cancer cell panel viability, ATPlite luminescence, 48 h, control line for the selectivity index; series mostly up to 57.5 µM; note: % is set by controls: 0 for no effect and ±100 for the full control effect; nearly all actives have a fitted effect of over 55% in size
Method in brief: (§1)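 Five-concentration response, 48 h; readout is ATP-driven luciferase luminescence.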

JEG-3 = assay: as above; conditions: Gynecologic cancer cell panel viability, ATPlite luminescence, 48 h; series mostly up to 57.5 µM
Method in brief: as §1

PA-1 = assay: as above; conditions: Gynecologic cancer cell panel viability, ATPlite luminescence, 48 h; series mostly up to 57.5 µM
Method in brief: as §1

SKOV3 = assay: as above; conditions: Gynecologic cancer cell panel viability, ATPlite luminescence, 48 h; series mostly up to 57.5 µM
Method in brief: as §1

Tov-21-G = assay: as above; conditions: Gynecologic cancer cell panel viability, ATPlite luminescence, 48 h; series mostly up to 57.5 µM
Method in brief: as §1

Tov112D = assay: as above; conditions: Gynecologic cancer cell panel viability, ATPlite luminescence, 48 h; series mostly up to 57.5 µM
Method in brief: as §1

[1] = Drug repurposing screens with cells derived from glioblastoma tumor samples (AID 1345199); conditions: GBM patient neurospheres viability, ATP luminescence, 48 h; note: % is set by controls: 0 for no effect and ±100 for the full control effect; nearly all actives have a fitted effect of over 40% in size
Method in brief: (§2)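 Four patient lines of CD133+ GBM neurospheres were screened at several concentrations; hits were retested in those lines plus three slower-growing GBM lines, using 48-hour treatment and ATP-based viability.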

astro = assay: as above; conditions: viability, ATP luminescence, 48 h; series mostly up to 45.9 µM
Method in brief: as §2

OV90 = assay: Primary qHTS to identify gynecologic anti-cancer compounds using libraries of approved drugs and bioactive compounds (AID 1345084); conditions: Gynecologic cancer cell panel viability, ATPlite luminescence, 48 h; series mostly up to 57.5 µM; note: % is set by controls: 0 for no effect and ±100 for the full control effect; nearly all actives have a fitted effect of over 55% in size
Method in brief: as §1

[2] = target: Nuclear receptor subfamily 1 group I member 2 (Rattus norvegicus) (UniProt Q9R1A7); assay: qHTS assay for small molecule activators of the rat pregnane X receptor (rPXR) signaling pathway (AID 651751; call rule not given here; note: 0% is about no effect); conditions: rPXR reporter cells, luciferase (One-Glo), 24 h
Sequence of Nuclear receptor subfamily 1 group I member 2 (Rattus norvegicus) (Q9R1A7 whole entry, looked up): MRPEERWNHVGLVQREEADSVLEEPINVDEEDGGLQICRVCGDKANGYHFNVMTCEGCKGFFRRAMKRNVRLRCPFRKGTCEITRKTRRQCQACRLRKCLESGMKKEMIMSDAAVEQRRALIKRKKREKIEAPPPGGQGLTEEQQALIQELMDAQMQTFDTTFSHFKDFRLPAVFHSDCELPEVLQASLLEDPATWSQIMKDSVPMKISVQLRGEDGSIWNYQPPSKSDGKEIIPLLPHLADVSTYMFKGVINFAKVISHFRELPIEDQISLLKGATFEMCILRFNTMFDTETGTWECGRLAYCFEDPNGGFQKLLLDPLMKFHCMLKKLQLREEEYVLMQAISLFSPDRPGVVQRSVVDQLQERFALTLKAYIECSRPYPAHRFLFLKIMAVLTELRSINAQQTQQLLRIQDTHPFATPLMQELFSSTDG

[3] = qHTS assay for small molecule activators of the human pregnane X receptor (PXR) signaling pathway (AID 720659; call rule not given here; note: 0% is about no effect)
[4] = at 45.9 µM (top of the series), tumour line B
[5] = at 45.9 µM (top of the series), tumour line D
[6] = at 46.1 µM (top of the series), tumour line C
[7] = at 46 µM (top of the series), tumour line A
[8] = at 21.2 µM (top of the series), tumour line B
[9] = at 20 µM (top of the series), tumour line C
[10] = at 21.2 µM (top of the series), tumour line D
[11] = at 21.3 µM (top of the series), tumour line A

C[C@@H](c1ncncc1F)C(O)(Cn1cncn1)c1ccc(F)cc1F (some centres undefined)
inactive: outcome (Hek293T) | outcome (JEG-3) | outcome (PA-1) | outcome (SKOV3) | outcome (Tov-21-G) | outcome (Tov112D) | activity, negative = cell killing [1, 4] -6.32% | activity, negative = cell killing [1, 5] -23.3% | activity, negative = cell killing [1, 6] 6.65% | outcome (astro)

CCCCCCCCCCCCCCCCCCO
inactive: outcome (Hek293T) | outcome (JEG-3) | Potency (OV90) | outcome (SKOV3) | outcome (Tov-21-G) | outcome (Tov112D) | activity, negative = cell killing [1, 4] -13.2% | activity, negative = cell killing [1, 5] -6.74% | activity, negative = cell killing [1, 6] -1.06% | outcome (astro) | max response [2] 0.797% | outcome [3]

CC(CSC(=O)c1ccccc1)C(=O)N1C[C@@H](Sc2ccccc2)C[C@H]1C(=O)O (some centres undefined)
inactive: outcome (Hek293T) | outcome (JEG-3) | outcome (PA-1) | outcome (Tov-21-G) | outcome (Tov112D) | activity, negative = cell killing [1, 4] -5.59% | activity, negative = cell killing [1, 5] 5.1% | activity, negative = cell killing [1, 7] -20.1% | activity, negative = cell killing [1, 6] -14.7% | outcome (astro)

CCCCCCCCCCCCCCCCC(C(=O)O)C(O)(CC(=O)O)C(=O)O (centres undefined)
inactive: outcome (JEG-3) | Potency (OV90) | outcome (PA-1) | outcome (SKOV3) | outcome (Tov-21-G) | outcome (Tov112D) | activity, negative = cell killing [1, 4] -24.2% | activity, negative = cell killing [1, 5] -4.12% | activity, negative = cell killing [1, 7] -28.6% | activity, negative = cell killing [1, 6] -24.9%

COc1ccc2cc(CCC(C)=O)ccc2c1
inactive: outcome (PA-1) | outcome (Tov-21-G) | outcome (Tov112D) | activity, negative = cell killing [1, 8] -27.9%

COc1cc(C(=O)NCCCCCC(=O)O)cc(OC)c1OC
inactive: outcome (Hek293T) | outcome (JEG-3) | Potency (OV90) | outcome (Tov-21-G) | outcome (Tov112D) | activity, negative = cell killing [1, 4] -7.31% | activity, negative = cell killing [1, 5] -8.75% | activity, negative = cell killing [1, 7] -18.3% | activity, negative = cell killing [1, 6] -40.8% | outcome (astro)

Cc1cc(O)cc(C)c1Cl
inactive: outcome (Hek293T) | outcome (JEG-3) | outcome (PA-1) | outcome (SKOV3) | outcome (Tov-21-G) | outcome (Tov112D) | activity, negative = cell killing [1, 4] 0.561% | activity, negative = cell killing [1, 5] -6% | activity, negative = cell killing [1, 7] -20% | activity, negative = cell killing [1, 6] 6.74% | outcome (astro) | max response [2] 1.15% | outcome [3]

Cc1c(NC(=O)c2cccnc2)c(=O)n(-c2ccccc2)n1C
inactive: outcome (Hek293T) | outcome (JEG-3) | Potency (OV90) | outcome (PA-1) | outcome (Tov-21-G) | outcome (Tov112D) | activity, negative = cell killing [1, 9] -4.61% | activity, negative = cell killing [1, 8] 2.25% | activity, negative = cell killing [1, 10] 12.3% | activity, negative = cell killing [1, 11] -13.1% | outcome (astro)

COc1ccc(NS(=O)(=O)c2ccc(N)cc2)nn1
inactive: outcome (Hek293T) | outcome (JEG-3) | outcome (PA-1) | outcome (SKOV3) | outcome (Tov-21-G) | outcome (Tov112D) | activity, negative = cell killing [1, 9] -22.2% | activity, negative = cell killing [1, 8] -14.9% | activity, negative = cell killing [1, 10] -7.76% | activity, negative = cell killing [1, 11] -20.5% | outcome (astro)

CCCCCOC(=O)Nc1nc(=O)n([C@@H]2O[C@H](C)[C@@H](O)[C@H]2O)cc1F
inactive: outcome (Hek293T) | outcome (JEG-3) | Potency (OV90) | outcome (PA-1) | outcome (Tov-21-G) | outcome (Tov112D) | activity, negative = cell killing [1, 4] 3.4% | activity, negative = cell killing [1, 5] -3.99% | activity, negative = cell killing [1, 7] -16.9% | activity, negative = cell killing [1, 6] 7.27% | outcome (astro)

COc1ccc(Cc2cnc(N)nc2N)cc1OC
inactive: outcome (Hek293T) | outcome (JEG-3) | Potency (OV90) | outcome (PA-1) | outcome (Tov-21-G) | outcome (Tov112D) | activity, negative = cell killing [1, 4] 11% | activity, negative = cell killing [1, 5] -18.1% | activity, negative = cell killing [1, 6] -4.34% | outcome (astro)

CC(=O)Nc1ccc(OCCOCCOc2ccc(NC(C)=O)cc2)cc1
inactive: outcome (Hek293T) | outcome (JEG-3) | Potency (OV90) | outcome (PA-1) | outcome (Tov-21-G) | outcome (Tov112D) | activity, negative = cell killing [1, 4] -5.83% | activity, negative = cell killing [1, 6] -16.3% | outcome (astro)

Nc1ccc(S(=O)(=O)c2ccc(N)cc2)cc1
inactive: outcome (Hek293T) | outcome (JEG-3) | Potency (OV90) | outcome (Tov-21-G) | outcome (Tov112D) | activity, negative = cell killing [1, 4] -14.4% | activity, negative = cell killing [1, 5] 8.15% | activity, negative = cell killing [1, 7] -30% | activity, negative = cell killing [1, 6] -8.46% | outcome (astro) | max response [2] -2.07% and 2.17% | outcome [3]

O=C(O)[C@@H]1[C@H]2C[C@H]3c4[nH]c5ccccc5c4CCN3C[C@@H]2CC[C@@H]1O
inactive: outcome (Hek293T) | outcome (JEG-3) | outcome (PA-1) | outcome (SKOV3) | outcome (Tov-21-G) | outcome (Tov112D) | activity, negative = cell killing [1, 9] -17% | activity, negative = cell killing [1, 8] 2.22% | activity, negative = cell killing [1, 11] -34.6% | outcome (astro)

Cc1ccsc1/C=C/C1=NCCCN1C
inactive: outcome (Hek293T) | outcome (JEG-3) | Potency (OV90) | outcome (PA-1) | outcome (Tov-21-G) | outcome (Tov112D) | activity, negative = cell killing [1, 9] -9.86% | activity, negative = cell killing [1, 8] -2.99% | activity, negative = cell killing [1, 10] -7.19% | activity, negative = cell killing [1, 11] -22.2% | outcome (astro)

CN1CCN(C(=O)C2CCCCC2)CC1
inactive: outcome (Hek293T) | outcome (JEG-3) | Potency (OV90) | outcome (PA-1) | outcome (Tov-21-G) | outcome (Tov112D) | activity, negative = cell killing [1, 4] -7.62% | activity, negative = cell killing [1, 5] -7.41% | activity, negative = cell killing [1, 6] -23.1% | outcome (astro)

NC(=O)N[C@@H](CCC(=O)O)C(=O)O
inactive: outcome (Hek293T) | outcome (JEG-3) | Potency (OV90) | outcome (SKOV3) | activity, negative = cell killing [1, 4] -6.35% | activity, negative = cell killing [1, 5] -8.74% | activity, negative = cell killing [1, 7] -22.8% | activity, negative = cell killing [1, 6] -19.7%

O=C(O)CNC(=O)c1ccccc1I
inactive: outcome (Hek293T) | outcome (JEG-3) | Potency (OV90) | outcome (PA-1) | outcome (Tov-21-G) | outcome (Tov112D) | activity, negative = cell killing [1, 4] -1.24% | activity, negative = cell killing [1, 5] 4.71% | activity, negative = cell killing [1, 7] -24.5% | activity, negative = cell killing [1, 6] -16.1% | outcome (astro)

CC(=O)Oc1cccc(O)c1
inactive: outcome (Hek293T) | outcome (JEG-3) | outcome (PA-1) | outcome (SKOV3) | outcome (Tov-21-G) | outcome (Tov112D) | activity, negative = cell killing [1, 4] -1.54% | activity, negative = cell killing [1, 5] -17.1% | activity, negative = cell killing [1, 7] -23.9% | activity, negative = cell killing [1, 6] -11% | outcome (astro)
